B1: ENSMUSG00000043670.121|Diras1 (ssRNA)
RNA: GGGAGUUCUACAGUCCGACGAUCGCUUCGAUAUCCGCAUGCUAUGUCUGCACACCAGGGUGGAUGGGCCCGAGGGCUGGGCCUCAGGCACCAGGCAAUAAACACAGGGCCUGCAGCAAUGCCCUGGCCACCCCGAGUACCACCUCUGGAAUAGCAGACGCCCACAGCACAAGCCCAGGACUGUCCCUUCAGGGGAGGCACACUGGAACCCUGAACUUGGAGUGUGGAGUGGCUGCCUGGACACUGCCCACCUGGACACCAGCCUUCUGCUGAGAUAGAGACCUUGGCACAGUGGCACCUCGACCUCUUGCGGUCGCACUAGUGUGGAAUUCUCGGGUGUCAAGG
B2: ENSMUSG00000043670.183|Diras1|29:33;126:130;160:164;174:183;189:196;229:233 (ssRNA)
RNA: GGGAGUUCUACAGUCCGACGAUCGCUUCGAUAUCCGCAUGCUAGACAGAAUCUGAGCCUCUUUGCUGGUCAACACAACUCUGGAGACUGUCCCCCAUGUCUGCCCUGAGUUACGGAGCCCCUGUGGUAUCUGCGAGACUGUCCAGGAGACUUGAGUGGCUCCUGGGCCACACACCCACCCAGAUGAGGGUGACUUAGAAUUCACACAUUAUGUGCCACACACACACGAUGGCACACACACUGUCUUGGGAUGGGGUGUUCUUGCACCACUUACACAUCUUAGUGAGACCACAGUGUAAGUGGCCUCUUGCGGUCGCACUAGUGUGGAAUUCUCGGGUGUCAAGG
B3: ENSMUSG00000061578.1090|Ksr2 (ssRNA)
RNA: GGGAGUUCUACAGUCCGACGAUCGCUUCGAUAUCCGCAUGCUAAGCAGCCAACCAUGAAAAUAGAGGUUUGUAAUGUACAGAAGGCUGGGGGAGCUUUCAGGGGUGUGGCCAGUUAUGUACAGAUGUGAAGCUGAGGUCUGAAGGAAAUGGAGGAAGUAGGAAGAUCAGACUGGUUGAAUUAGAAGUCUGUCACUCUAGGUGCUAAGUGACCUUGGACCCAGUCAGUUCUUGGAUUUCUGUUGUAGCCCAGGCUAGCCUCGAACCCUUGAUCCUCCUGUUCCUGGUAGAGAAACAGCCACUAACUCUUGCGGUCGCACUAGUGUGGAAUUCUCGGGUGUCAAGG
B4: ENSMUSG00000042529.382|Kcnj12 (ssRNA)
RNA: GGGAGUUCUACAGUCCGACGAUCGCUUCGAUAUCCGCAUGCUAUAAGGUGGGUUUCAUGCUCACCAACCUGAACUGGUCAGGCUGGAUGCUGGCCACAGACAUGAUCAGUCCGACUUGAGUCCCUGCCCUGCCCUGGUUAUGCAGGCUGUACGACGCAGUGUGCAUCAGUCUGAGGAGUCUGGUGGUAAGUAAGCCUCUGCAGCAGACCCUGUCGGAGGCCAUGGGGGCGUGUGUGUGUGUGUGUGUGUGUGUGUGUGUGUGUGUGUGUGUGUGUGUGUGUGAACAUGUGUGAGGGUGUGGAGCUCUUGCGGUCGCACUAGUGUGGAAUUCUCGGGUGUCAAGG
B5: ENSMUSG00000061578.23|Ksr2 (ssRNA)
RNA: GGGAGUUCUACAGUCCGACGAUCGCUUCGAUAUCCGCAUGCUAGUGAUGACGUCACAGAGGCUGUCCACACCUUCGACUUGUACCCCGUUACUCAGGCACGAUCAGGGACCACUCAACUAGGACCAAACUGGGCCAGAGAGGGUCCCAUGUGUGGUGUGAAGGAGCCACAGACUGAGCACACCACCUCGGACUGUGGAGACCAAGACACAUGCCCAGUGGGCAGACUCAGACUCACACGCUGGACCAGUGUGUGCGCAUGUGUCUACACAUGGACAGGGCCAACUGCUAUCCUUCUGCCUGGACUCUUGCGGUCGCACUAGUGUGGAAUUCUCGGGUGUCAAGG
B6: ENSMUSG00000042529.380|Kcnj12 (ssRNA)
RNA: GGGAGUUCUACAGUCCGACGAUCGCUUCGAUAUCCGCAUGCUAUUUAAAUUUGGGUAAGGUGGGUUUCAUGCUCACCAACCUGAACUGGUCAGGCUGGAUGCUGGCCACAGACAUGAUCAGUCCGACUUGAGUCCCUGCCCUGCCCUGGUUAUGCAGGCUGUACGACGCAGUGUGCAUCAGUCUGAGGAGUCUGGUGGUAAGUAAGCCUCUGCAGCAGACCCUGUCGGAGGCCAUGGGGGCGUGUGUGUGUGUGUGUGUGUGUGUGUGUGUGUGUGUGUGUGUGUGUGUGUGUGAACAUGUGUCUCUUGCGGUCGCACUAGUGUGGAAUUCUCGGGUGUCAAGG
B7: ENSMUSG00000042529.384|Kcnj12 (ssRNA)
RNA: GGGAGUUCUACAGUCCGACGAUCGCUUCGAUAUCCGCAUGCUACAUGCUCACCAACCUGAACUGGUCAGGCUGGAUGCUGGCCACAGACAUGAUCAGUCCGACUUGAGUCCCUGCCCUGCCCUGGUUAUGCAGGCUGUACGACGCAGUGUGCAUCAGUCUGAGGAGUCUGGUGGUAAGUAAGCCUCUGCAGCAGACCCUGUCGGAGGCCAUGGGGGCGUGUGUGUGUGUGUGUGUGUGUGUGUGUGUGUGUGUGUGUGUGUGUGUGUGUGAACAUGUGUGAGGGUGUGGAGGUCCCAGGGUGUCUCUUGCGGUCGCACUAGUGUGGAAUUCUCGGGUGUCAAGG
B8: ENSMUSG00000042529.385|Kcnj12 (ssRNA)
RNA: GGGAGUUCUACAGUCCGACGAUCGCUUCGAUAUCCGCAUGCUACACCAACCUGAACUGGUCAGGCUGGAUGCUGGCCACAGACAUGAUCAGUCCGACUUGAGUCCCUGCCCUGCCCUGGUUAUGCAGGCUGUACGACGCAGUGUGCAUCAGUCUGAGGAGUCUGGUGGUAAGUAAGCCUCUGCAGCAGACCCUGUCGGAGGCCAUGGGGGCGUGUGUGUGUGUGUGUGUGUGUGUGUGUGUGUGUGUGUGUGUGUGUGUGUGUGAACAUGUGUGAGGGUGUGGAGGUCCCAGGGUGUGUGUAUCUCUUGCGGUCGCACUAGUGUGGAAUUCUCGGGUGUCAAGG
B9: ENSMUSG00000031028.210|Tub (ssRNA)
RNA: GGGAGUUCUACAGUCCGACGAUCGCUUCGAUAUCCGCAUGCUAAAUGUAUAAGGUUGGAAACCUUUCAGUAGGGAAUCAGGCAGUUCCCUGUUGAAAGUUGUCUGAGUUUUUGCACACCAUUCUGAUCUGAUGUGGCCUGUGCCUGGCUCCUCUAUGAGGACUUCGAGCUGUGCACAGACCUUAGCAGGACCACUGCACACUUUGUGUCUGUGUGACAGGCAGCCCAAGGGUUCUGGGGCUGGGCUUGGACACGCCCUCCAUUGGGAUGGCACCACUCAUCUGGUGGGCUUGGGAACUCCAAGCUCUUGCGGUCGCACUAGUGUGGAAUUCUCGGGUGUCAAGG
B10: ENSMUSG00000042529.381|Kcnj12 (ssRNA)
RNA: GGGAGUUCUACAGUCCGACGAUCGCUUCGAUAUCCGCAUGCUAUUUGGGUAAGGUGGGUUUCAUGCUCACCAACCUGAACUGGUCAGGCUGGAUGCUGGCCACAGACAUGAUCAGUCCGACUUGAGUCCCUGCCCUGCCCUGGUUAUGCAGGCUGUACGACGCAGUGUGCAUCAGUCUGAGGAGUCUGGUGGUAAGUAAGCCUCUGCAGCAGACCCUGUCGGAGGCCAUGGGGGCGUGUGUGUGUGUGUGUGUGUGUGUGUGUGUGUGUGUGUGUGUGUGUGUGUGUGAACAUGUGUGAGGGUCUCUUGCGGUCGCACUAGUGUGGAAUUCUCGGGUGUCAAGG
B11: ENSMUSG00000061578.39|Ksr2 (ssRNA)
RNA: GGGAGUUCUACAGUCCGACGAUCGCUUCGAUAUCCGCAUGCUAAGGGUCCCAUGUGUGGUGUGAAGGAGCCACAGACUGAGCACACCACCUCGGACUGUGGAGACCAAGACACAUGCCCAGUGGGCAGACUCAGACUCACACGCUGGACCAGUGUGUGCGCAUGUGUCUACACAUGGACAGGGCCAACUGCUAUCCUUCUGCCUGGACGAGCCAGCUGUGGAGUGUCCCAGCUGUGCUAUCCUGGAACACAGAACCAGGAUGGAACCAGAAACAAUACACCUGCUCCGUUGUCAAGGCUUCUACUCUUGCGGUCGCACUAGUGUGGAAUUCUCGGGUGUCAAGG
B12: ENSMUSG00000042529.383|Kcnj12 (ssRNA)
RNA: GGGAGUUCUACAGUCCGACGAUCGCUUCGAUAUCCGCAUGCUAGGGUUUCAUGCUCACCAACCUGAACUGGUCAGGCUGGAUGCUGGCCACAGACAUGAUCAGUCCGACUUGAGUCCCUGCCCUGCCCUGGUUAUGCAGGCUGUACGACGCAGUGUGCAUCAGUCUGAGGAGUCUGGUGGUAAGUAAGCCUCUGCAGCAGACCCUGUCGGAGGCCAUGGGGGCGUGUGUGUGUGUGUGUGUGUGUGUGUGUGUGUGUGUGUGUGUGUGUGUGUGUGAACAUGUGUGAGGGUGUGGAGGUCCCACUCUUGCGGUCGCACUAGUGUGGAAUUCUCGGGUGUCAAGG

Whole data set: some 9,900 sequences, median “r (bound/input frequency ratio)” near 0.7, cut for the highest 2% near 6.5. This is one part of a sample in which the highest values are shown more often than they occur.

The target in the test is TDP-43 (Homo sapiens, UniProt Q13148 1-414). Kind of test: RNA Bind-n-Seq with designed 260-mer pool; 25 mM Tris-HCl, 150 mM KCl, 3 mM MgCl2, BSA (printed 500 mg/mL), 20 units/mL SUPERase IN; pH not stated; 500 nM RNA pool, 1 h, 4 C; TDP-43 5, 50, 500 nM; high values mean tight binding. The note with it: protein: recombinant; tags: SBP (GST cleaved off with PreScission; pGEX-GST-SBP). The essentials: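 Recombinant SBP-tagged TDP-43 at 5, 50 or 500 nM was captured on streptavidin beads, then incubated 1 h at 4 °C with 500 nM of an in vitro-transcribed 260-nt 3′ UTR oligo pool in 25 mM Tris-HCl, 150 mM KCl, 3 mM MgCl2, BSA and SUPERase IN. Bound RNA was washed, eluted with biotin, reverse transcribed, PCR-amplified and sequenced. Binding is R, each oligo's mapped-read-normalized abundance in the bound sample divided by its abundance in input. Duplicates used two independent protein batches.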
Sequence of TDP-43 (Q13148 whole entry): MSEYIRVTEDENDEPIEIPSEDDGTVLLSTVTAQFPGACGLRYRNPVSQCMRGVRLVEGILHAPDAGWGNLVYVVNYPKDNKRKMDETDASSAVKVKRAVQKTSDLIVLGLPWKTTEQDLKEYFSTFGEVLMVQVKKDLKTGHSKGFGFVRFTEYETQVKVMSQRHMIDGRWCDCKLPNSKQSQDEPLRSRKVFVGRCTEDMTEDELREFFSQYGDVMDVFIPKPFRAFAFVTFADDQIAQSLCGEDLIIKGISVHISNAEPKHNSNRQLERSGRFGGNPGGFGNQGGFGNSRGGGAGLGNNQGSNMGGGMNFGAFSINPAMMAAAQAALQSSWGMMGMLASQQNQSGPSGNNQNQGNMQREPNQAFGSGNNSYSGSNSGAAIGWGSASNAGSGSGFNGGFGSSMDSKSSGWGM
As for B1, the binding signal is 0.914 R (bound/input frequency ratio).

On to B2, for which the binding signal is 0.711 R (bound/input frequency ratio).

On to B3, for which the binding signal was 1.34 R (bound/input frequency ratio).

For the molecule B4, the binding signal is 6.14 R (bound/input frequency ratio).

For the molecule B5, the binding signal is 0.299 R (bound/input frequency ratio).

In the case of B6, the binding signal was 7.35 R (bound/input frequency ratio).

For B7, the binding signal was 7.66 R (bound/input frequency ratio).

Regarding B8, the binding signal was 7.81 R (bound/input frequency ratio).

As to B9, the binding signal was 2.94 R (bound/input frequency ratio).

For the molecule B10, the binding signal is 6.18 R (bound/input frequency ratio).

As to B11, the binding signal was 0.764 R (bound/input frequency ratio).

For B12, the binding signal is 8.12 R (bound/input frequency ratio).

(Values after publication PMC12864922, “TDP-43 directly inhibits mRNA accumulation in neurites through modulation of mRNA stability”.)
